The target of assay [1] is Nuclear respiratory factor 1 (Homo sapiens) (UniProt Q16656). The assay can be described thus: ATG_NRF1_CIS: Attagene CIS-FACTORIAL HepG2 Assay for human Nuclear Respiratory Factor 1 (NRF1) Orphan Gene (AID 2282987). Conditions: HepG2 NRF1 cis-element reporter, Attagene multiplex; actives raise or lower the signal. The gist of the method:
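Cells (HepG2, transient MRTU transfection) are exposed to compound for 24 h, then RNA isolated and reporter mRNA amplified and fluorescently labelled. Fragments are separated by capillary electrophoresis; signal change is fitted bidirectionally relative to DMSO.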

The target in assay [2] is Myc proto-oncogene protein (Homo sapiens) (UniProt P01106). Description: ATG_Myc_CIS: Attagene CIS-FACTORIAL HepG2 Assay for human Myelocytomatosis (Myc) Proto-Oncogene Transcription Factor (AID 2282990). Conditions: HepG2, Attagene cis-reporter transcription factor activity; actives raise or lower the signal. The gist of the method: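 After 24 h chemical treatment of HepG2 cells carrying multiplexed cis-regulated reporter constructs, reporter transcripts quantified by RT-PCR and capillary electrophoresis of fluorescent fragments. Gain or loss fitted against DMSO baseline.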
Myc proto-oncogene protein (Homo sapiens), sequence (P01106 whole entry, looked up, the tested form may be a part): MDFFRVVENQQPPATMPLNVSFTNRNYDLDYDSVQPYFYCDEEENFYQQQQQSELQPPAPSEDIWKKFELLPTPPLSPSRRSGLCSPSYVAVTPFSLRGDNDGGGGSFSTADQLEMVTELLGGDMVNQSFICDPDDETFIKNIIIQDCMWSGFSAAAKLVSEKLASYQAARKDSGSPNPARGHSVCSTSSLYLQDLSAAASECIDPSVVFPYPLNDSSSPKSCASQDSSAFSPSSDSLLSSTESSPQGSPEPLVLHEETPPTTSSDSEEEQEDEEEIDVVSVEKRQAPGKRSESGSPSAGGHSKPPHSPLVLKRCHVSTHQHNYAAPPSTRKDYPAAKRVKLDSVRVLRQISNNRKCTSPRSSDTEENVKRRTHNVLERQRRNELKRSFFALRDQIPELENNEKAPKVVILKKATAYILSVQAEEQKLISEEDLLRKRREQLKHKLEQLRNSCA

A short description of assay [3]: ATG_NF_kB_CIS: Attagene CIS-FACTORIAL HepG2 Assay for human Nuclear Factor Kappa B (NF-kB) (AID 2282991). The following applies: HepG2 Attagene cis-factorial NF-kB reporter mRNA; actives raise or lower the signal. The gist of the method: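 Measures mRNA induction of an NF-kB-responsive cis-element reporter in HepG2 cells transfected with multiple reporter units, sampled 24 h post-dosing; quantified by fluorescence after RT-PCR and capillary electrophoresis, fitted for activation or inhibition against DMSO.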

Assay [4] is described as follows: ATG_NRF2_ARE_CIS: Attagene CIS-FACTORIAL HepG2 Assay for human Nuclear Factor Erythroid 2 Related Factor 2 (NFR2) response to Antioxidant Response Elements (ARE) (AID 2282992). Conditions: HepG2 Attagene ARE/NRF2 reporter, transcription factor activity; actives raise or lower the signal. The gist of the method: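 Endogenous transcription factor activity read out as reporter transcript levels (RT-PCR plus capillary electrophoresis, fluorescence) in transiently transfected HepG2 cells. Measured at 24 h after dosing; gain or loss of signal fitted versus DMSO.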

Assay [5] is described as follows: ATG_Oct_MLP_CIS: Attagene CIS-FACTORIAL HepG2 Assay for human Octamer-Binding Transcription Factor (Oct) (AID 2282993). Conditions: HepG2 Attagene cis-factorial Oct reporter, mRNA; actives raise or lower the signal. The gist of the method:
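Multiplexed cis-reporter assay in human liver HepG2 cells, 24 h incubation. Reporter RNA amplified and labelled, then resolved by capillary electrophoresis; DMSO serves as negative control and baseline.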

Assay [6] has as its target Cellular tumor antigen p53 (Homo sapiens) (UniProt P04637). Description: ATG_p53_CIS: Attagene CIS-FACTORIAL HepG2 Assay for human p53 Transcription Factor (AID 2282994). The following applies: HepG2 p53 cis-element reporter, Attagene mRNA; actives raise or lower the signal. The method, boiled down: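 Endogenous p53 activity read in transiently transfected HepG2 from a cis-element-driven reporter transcript after 24 h exposure. RNA reverse-transcribed, PCR-amplified, fluorescently labelled and sized by capillary electrophoresis; gain or loss fitted against DMSO baseline.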

Assay [7] can be described thus: BSK_3C_TissueFactor: BioMAP Diversity Plus: 3C Assay for Tissue Factor Biomarker Activity (AID 2282997). Conditions: BioMAP 3C HUVEC, tissue factor biomarker readout; actives raise or lower the signal. The method, boiled down:
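Readout: Tissue Factor ELISA. Cells: human primary umbilical vein endothelium. Time: 24 h after dosing. Analysis: bidirectional fit, DMSO baseline.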

Assay [8] in a line: BSK_3C_uPAR: BioMAP Diversity Plus: 3C Assay for Urokinase-type plasminogen activator receptor (uPAR) Biomarker Activity (AID 2282998). Conditions: BioMAP 3C HUVEC, uPAR biomarker ELISA; actives raise or lower the signal. The gist of the method:
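Dose primary human umbilical vein endothelial cells, incubate 24 h, measure cell-surface uPAR by ELISA, then fit the signal in both directions against the DMSO negative control.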

The nature of assay [9]: BSK_3C_VCAM1: BioMAP Diversity Plus: 3C Assay for Vascular cell adhesion molecule 1 (VCAM1) Biomarker Activity (AID 2282999). Conditions: BioMAP 3C HUVEC, VCAM1 ELISA, cytokine-stimulated; actives raise or lower the signal. The gist of the method: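 Activity fitted in both directions relative to DMSO, with ELISA measurement of the surface marker on primary HUVEC (3C) at 24 h post-treatment; parallel SRB staining (0.1% SRB, TCA-fixed, 560 nm) flagged overt cytotoxicity.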

Assay [10] deals with human Peroxisome Proliferator-activated Receptor alpha (PPARa), PPARA (gene 5465) (UniProt Q07869). The assay can be described thus: ATG_PPARa_TRANS: Attagene TRANS-FACTORIAL HepG2 Assay for human Peroxisome Proliferator-activated Receptor alpha (PPARa) (AID 2283001; active means hit-call score of the fitted dose curve at least 0.9, where 1 is the maximum;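 on AC50: potency for gain of reporter signal over DMSO so agonist or activator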). The method, boiled down:
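Transfected HepG2 cells treated with test chemical for 24 h. RNA isolated, reverse-transcribed with oligo(dT), PCR-amplified, FAM-labelled and HpaI-digested. Fragments sized by capillary electrophoresis; gain-of-signal fit relative to DMSO.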

For assay [11], the target named is human Peroxisome Proliferator-activated Receptor delta (PPARd), PPARD (gene 5467) (UniProt Q03181). The assay can be described thus: ATG_PPARd_TRANS: Attagene TRANS-FACTORIAL HepG2 Assay for human Peroxisome Proliferator-activated Receptor delta (PPARd) (AID 2283002; active means hit-call score of the fitted dose curve at least 0.9, where 1 is the maximum). The method, boiled down:
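Read-out is induced reporter mRNA, quantified by RT-PCR with fluorescent labelling and capillary electrophoresis after 24 h dosing. Cells are HepG2 transiently carrying multiple GAL4-UAS reporter units driven by exogenous NR-GAL4 chimeras; DMSO serves as baseline.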

The nature of assay [12]: BSK_3C_Proliferation: Cell Proliferation Assessment in the BioMAP Diversity Plus: 3C Assay (AID 2283006).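 On AC50: potency may reflect either rise or fall in cell number versus DMSO.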 Conditions: primary human endothelial cells (HUVEC). The method, boiled down:
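HUVEC, sub-confluent; 48 h chemical exposure; 10% TCA fix, 0.1% SRB stain, A560 total protein. Gain or loss of signal fitted both directions vs DMSO control.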

The target of assay [13] is Peroxisome proliferator-activated receptor gamma (Homo sapiens) (UniProt P37231). The assay can be described thus: ATG_PPARg_TRANS: Attagene TRANS-FACTORIAL HepG2 Assay for human Peroxisome Proliferator-activated Receptor-gamma (PPARg) (AID 2283007; active means hit-call score of the fitted dose curve at least 0.9, where 1 is the maximum). The method, boiled down:
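Gain-of-signal endpoint relative to DMSO, derived from reporter mRNA levels quantified by RT-PCR and capillary electrophoresis. Cells were HepG2 transiently expressing a chimeric NR-Gal4 construct with GAL4-UAS reporters, exposed to chemicals for 24 h.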

The target of assay [14] is Nuclear receptor subfamily 1 group I member 2 (Homo sapiens) (UniProt O75469). Description: ATG_PXR_TRANS: Attagene TRANS-FACTORIAL HepG2 Assay for human Pregnane X Receptor (PXR) (AID 2283008; active means hit-call score of the fitted dose curve at least 0.9, where 1 is the maximum). The method, boiled down: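 Transactivation by exogenous PXR–GAL4 fusion measured as reporter transcript induction after 24 h compound treatment of transfected human HepG2 cells. Read-out via RT-PCR and capillary electrophoresis of labelled fragments, fitted upward relative to DMSO.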
Nuclear receptor subfamily 1 group I member 2 (Homo sapiens), sequence (O75469 whole entry, looked up, the tested form may be a part): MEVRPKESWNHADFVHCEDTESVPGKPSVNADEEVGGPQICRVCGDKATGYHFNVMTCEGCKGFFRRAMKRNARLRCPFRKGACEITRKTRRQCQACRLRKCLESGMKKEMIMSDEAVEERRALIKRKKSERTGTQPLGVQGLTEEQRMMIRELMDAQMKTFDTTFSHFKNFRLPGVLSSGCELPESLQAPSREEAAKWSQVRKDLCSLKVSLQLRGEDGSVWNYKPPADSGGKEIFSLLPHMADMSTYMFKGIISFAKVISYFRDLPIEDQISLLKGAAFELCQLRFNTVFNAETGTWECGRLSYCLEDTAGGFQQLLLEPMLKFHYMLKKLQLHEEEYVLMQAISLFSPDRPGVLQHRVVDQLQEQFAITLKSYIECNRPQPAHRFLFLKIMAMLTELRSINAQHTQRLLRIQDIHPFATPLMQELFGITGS

Assay [15] can be described thus: BSK_4H_Eotaxin3: BioMAP Diversity Plus: 4H Assay for Eotaxin 3 Biomarker Activity (AID 2283000).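 Further: CCL26 protein level quantified by ELISA in parallel with SRB cytotoxicity check.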 Conditions: primary human endothelial cells (HUVEC); actives raise or lower the signal. The method, boiled down: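 HUVEC, 24 h post-dose, ELISA for Eotaxin-3/CCL26. Gain or loss of signal fitted bidirectionally vs DMSO baseline.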
In assay [16] the target is human Retinoic Acid Receptor beta (RARb), RARB (gene 5915) (UniProt P10826). The assay can be described thus: ATG_RARb_TRANS: Attagene TRANS-FACTORIAL HepG2 Assay for human Retinoic Acid Receptor beta (AID 2283004; active means hit-call score of the fitted dose curve at least 0.9, where 1 is the maximum). The method, boiled down:
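HepG2 cells transiently transfected with multiplexed GAL4-UAS reporter units expressing chimeric NR–Gal4 fusions; 24 h compound exposure. Reporter mRNA quantified by RT-PCR, 6-FAM labelling, HpaI digestion and capillary electrophoresis; gain-of-signal fitted against DMSO baseline.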

For assay [17], the target named is Retinoic acid receptor alpha (Homo sapiens) (UniProt P10276). Description: ATG_RARa_TRANS: Attagene TRANS-FACTORIAL HepG2 Assay for human Retinoic Acid Receptor alpha (RARa) (AID 2283005; active means hit-call score of the fitted dose curve at least 0.9, where 1 is the maximum;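 on AC50: potency for increased reporter signal meaning RARa activation over DMSO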). The gist of the method:
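Reporter transcripts, measured by RT-PCR with fluorescent labeling and capillary electrophoresis after 24 h dosing, reflect activity of an exogenous human RARa–GAL4 fusion in transiently transfected HepG2. Fitted for increase relative to DMSO.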

Values joined by “and” are separate entries in the source; they are usually repeats but may differ in a detail not shown here. Identical values can stand only once. Results filed as inconclusive are left out. Some structures have more than one record in an assay (separate samples or runs), and their calls can disagree. Active and inactive are the calls of the source. How the source made its calls, unless noted: active means hit-call score of the fitted dose curve at least 0.9, where 1 is the maximum; inactive means score below 0.9.

Nuclear respiratory factor 1 (Homo sapiens), sequence (Q16656 whole entry, looked up, the tested form may be a part): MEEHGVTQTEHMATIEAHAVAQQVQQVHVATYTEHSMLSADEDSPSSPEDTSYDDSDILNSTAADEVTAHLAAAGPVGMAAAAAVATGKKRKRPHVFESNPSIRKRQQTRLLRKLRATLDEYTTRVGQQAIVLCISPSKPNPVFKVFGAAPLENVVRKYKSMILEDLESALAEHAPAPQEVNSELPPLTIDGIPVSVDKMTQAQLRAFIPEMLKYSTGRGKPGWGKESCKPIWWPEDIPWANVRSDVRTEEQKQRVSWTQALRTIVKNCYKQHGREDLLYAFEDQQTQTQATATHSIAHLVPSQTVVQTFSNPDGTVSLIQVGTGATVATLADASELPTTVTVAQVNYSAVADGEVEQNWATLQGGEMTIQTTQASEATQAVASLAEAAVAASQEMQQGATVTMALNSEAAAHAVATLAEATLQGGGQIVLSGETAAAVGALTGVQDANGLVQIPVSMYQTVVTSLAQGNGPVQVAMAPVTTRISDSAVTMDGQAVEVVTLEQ
human Peroxisome Proliferator-activated Receptor delta (PPARd), PPARD (gene 5467), sequence (Q03181 whole entry, looked up, the tested form may be a part): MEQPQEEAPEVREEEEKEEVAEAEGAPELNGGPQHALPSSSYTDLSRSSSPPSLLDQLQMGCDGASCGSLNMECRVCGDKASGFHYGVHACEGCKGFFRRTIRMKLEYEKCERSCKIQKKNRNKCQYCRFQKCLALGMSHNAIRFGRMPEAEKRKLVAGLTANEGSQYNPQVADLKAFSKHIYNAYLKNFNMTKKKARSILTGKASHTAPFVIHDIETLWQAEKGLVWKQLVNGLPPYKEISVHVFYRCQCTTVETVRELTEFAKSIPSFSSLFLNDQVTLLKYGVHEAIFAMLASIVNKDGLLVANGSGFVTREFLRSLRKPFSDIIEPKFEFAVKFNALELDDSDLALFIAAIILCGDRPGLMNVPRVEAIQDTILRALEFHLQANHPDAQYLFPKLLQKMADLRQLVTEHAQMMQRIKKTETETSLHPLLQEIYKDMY
Peroxisome proliferator-activated receptor gamma (Homo sapiens), sequence (P37231 whole entry, looked up, the tested form may be a part): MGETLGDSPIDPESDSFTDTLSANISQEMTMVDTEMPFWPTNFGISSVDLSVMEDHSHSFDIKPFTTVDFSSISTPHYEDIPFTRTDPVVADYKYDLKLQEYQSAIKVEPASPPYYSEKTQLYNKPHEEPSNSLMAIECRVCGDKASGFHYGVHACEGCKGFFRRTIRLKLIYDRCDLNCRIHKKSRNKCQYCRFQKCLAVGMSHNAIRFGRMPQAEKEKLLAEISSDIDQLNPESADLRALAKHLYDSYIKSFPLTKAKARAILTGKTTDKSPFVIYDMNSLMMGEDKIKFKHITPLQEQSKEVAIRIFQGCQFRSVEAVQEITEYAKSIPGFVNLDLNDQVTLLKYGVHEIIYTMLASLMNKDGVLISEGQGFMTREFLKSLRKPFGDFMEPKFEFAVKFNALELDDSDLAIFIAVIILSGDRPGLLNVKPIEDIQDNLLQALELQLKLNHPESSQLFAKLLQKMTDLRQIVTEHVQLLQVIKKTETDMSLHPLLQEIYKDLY
human Retinoic Acid Receptor beta (RARb), RARB (gene 5915), sequence (P10826 whole entry, looked up, the tested form may be a part): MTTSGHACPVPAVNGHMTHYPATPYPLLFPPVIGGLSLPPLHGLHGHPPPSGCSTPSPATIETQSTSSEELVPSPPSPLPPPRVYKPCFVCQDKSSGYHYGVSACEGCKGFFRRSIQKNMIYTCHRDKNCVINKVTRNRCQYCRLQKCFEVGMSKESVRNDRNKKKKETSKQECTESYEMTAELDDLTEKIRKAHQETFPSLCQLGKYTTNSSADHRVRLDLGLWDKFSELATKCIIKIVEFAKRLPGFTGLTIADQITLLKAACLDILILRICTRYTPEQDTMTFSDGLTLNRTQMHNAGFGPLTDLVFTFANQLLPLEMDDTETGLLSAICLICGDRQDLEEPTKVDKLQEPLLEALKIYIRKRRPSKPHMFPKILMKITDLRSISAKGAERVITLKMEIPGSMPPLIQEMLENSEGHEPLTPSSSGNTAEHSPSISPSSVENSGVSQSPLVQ
human Peroxisome Proliferator-activated Receptor alpha (PPARa), PPARA (gene 5465), sequence (Q07869 whole entry, looked up, the tested form may be a part): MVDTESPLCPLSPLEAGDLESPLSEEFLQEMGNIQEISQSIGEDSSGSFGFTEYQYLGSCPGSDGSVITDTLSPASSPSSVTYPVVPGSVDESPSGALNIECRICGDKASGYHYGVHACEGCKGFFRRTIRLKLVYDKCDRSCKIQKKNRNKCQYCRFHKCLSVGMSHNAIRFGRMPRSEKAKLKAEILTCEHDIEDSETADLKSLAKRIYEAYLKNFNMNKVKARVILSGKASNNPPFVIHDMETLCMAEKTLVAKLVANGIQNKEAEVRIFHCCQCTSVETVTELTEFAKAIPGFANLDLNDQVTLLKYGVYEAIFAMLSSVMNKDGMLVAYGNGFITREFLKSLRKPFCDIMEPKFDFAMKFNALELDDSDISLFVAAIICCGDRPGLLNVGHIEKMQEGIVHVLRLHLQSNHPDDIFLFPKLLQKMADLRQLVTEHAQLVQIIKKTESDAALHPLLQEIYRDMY
Cellular tumor antigen p53 (Homo sapiens), sequence (P04637 whole entry, looked up): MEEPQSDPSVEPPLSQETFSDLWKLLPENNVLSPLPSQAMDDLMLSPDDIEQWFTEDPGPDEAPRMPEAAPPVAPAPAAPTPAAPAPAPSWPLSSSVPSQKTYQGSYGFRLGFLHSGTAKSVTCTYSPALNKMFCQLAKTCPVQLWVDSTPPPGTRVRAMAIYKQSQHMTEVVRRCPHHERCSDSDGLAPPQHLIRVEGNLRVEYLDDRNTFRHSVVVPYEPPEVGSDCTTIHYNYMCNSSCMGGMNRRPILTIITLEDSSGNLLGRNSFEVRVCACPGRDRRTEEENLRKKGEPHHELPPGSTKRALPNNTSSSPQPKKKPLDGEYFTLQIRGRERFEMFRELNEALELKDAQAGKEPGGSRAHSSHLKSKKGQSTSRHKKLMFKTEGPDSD
Retinoic acid receptor alpha (Homo sapiens), sequence (P10276 whole entry, looked up, the tested form may be a part): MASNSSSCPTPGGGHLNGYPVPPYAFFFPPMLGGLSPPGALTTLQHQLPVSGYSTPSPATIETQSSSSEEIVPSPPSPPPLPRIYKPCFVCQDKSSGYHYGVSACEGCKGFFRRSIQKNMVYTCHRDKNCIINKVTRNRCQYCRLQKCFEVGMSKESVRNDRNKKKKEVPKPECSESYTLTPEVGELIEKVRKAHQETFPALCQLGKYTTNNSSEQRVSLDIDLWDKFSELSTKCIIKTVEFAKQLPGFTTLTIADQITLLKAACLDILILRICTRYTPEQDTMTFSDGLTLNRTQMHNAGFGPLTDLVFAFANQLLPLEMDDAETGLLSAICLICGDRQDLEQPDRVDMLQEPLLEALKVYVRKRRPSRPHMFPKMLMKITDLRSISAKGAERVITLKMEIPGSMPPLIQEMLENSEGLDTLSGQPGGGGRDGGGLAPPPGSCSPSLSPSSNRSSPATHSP

In general, AC50 refers to the midpoint of the concentration-response curve, whichever way the signal moves. As for `Oc1c(I)cc(I)cc1I`, the compound was classed as inactive in [1], in assay [2], in assay [3], in [4], in assay [6] and in assay [7]. For the same compound, in assay [11], the call was inactive. Also, the AC50 in [5] was 34.5 µM (active); in assay [8], 10.5 µM (active); in [9] it was 15.5 µM (active); in assay [10] it was 16.6 µM (active); in [12], 11.4 µM (active); in [13], 9.7 µM (active). In addition, the AC50 in assay [14] was 6.69 µM (active).

For `O=Cc1cccc(Oc2ccccc2)c1`, the compound was classed as inactive in assay [1], in assay [2], in [3], in [4], in assay [5] and in assay [7]. The result in [8], in assay [9], in assay [15], in assay [10], in assay [16] and in assay [12] was inactive. Moreover, the call in assay [13] and in assay [14] was inactive.

Regarding `Nc1cccc(Cl)c1`, the compound was called inactive in [1], in assay [2], in assay [3], in [4], in assay [5] and in assay [6]. Moreover, in [10], the outcome was inactive.

As to `O=C1CCCN1`, the result in assay [1], in assay [2], in [3], in [4], in assay [5] and in assay [11] was inactive. Further, the compound was classed as inactive in assay [13].

For `COc1cc(-c2ccc(N)c(OC)c2)ccc1N`, the result in [1], in assay [2], in assay [3], in assay [4], in assay [6] and in assay [8] was inactive. Also, the result in assay [9], in assay [10], in [11], in assay [16], in assay [17] and in assay [12] was inactive. Besides, the outcome in [13] and in assay [14] was inactive. In addition, the concentration at half-maximal activity (AC50) was 27.5 µM (active) and 28.5 µM (active) in [5]; 4.68 µM (active) and 3.97 µM (active) in [7]; 27.4 µM (active) in assay [17]; 28.8 µM (active) in assay [12].

As for `ClCCBr`, the compound was called inactive in [1], in assay [2], in assay [3], in assay [4], in [5] and in [6]. Also, the compound was called inactive in [10], in [11] and in assay [14].

For the compound `COP(=S)(OC)Oc1cc(Cl)c(Cl)cc1Cl`, the result in assay [1], in assay [2], in assay [3], in assay [5], in assay [6] and in assay [8] was inactive. Also, the result in assay [9], in assay [11] and in assay [16] was inactive. The AC50 was 34.1 µM (active) in assay [4]; 2.21 µM (active) in [7]; 100 µM (active) in assay [10]; 20 µM (active) in assay [12]; 54.8 µM (active) in [13].

Take `O=C(Nc1ccc2[nH]ccc2c1)c1cc2cc(F)ccc2n1Cc1cccc(F)c1`: the result in assay [1], in assay [6], in assay [11], in [13] and in [14] was inactive. In addition, the AC50 in assay [2] was 16.6 µM (active); in [3] it was 7.2 µM (active); in assay [4] it was 8.08 µM (active); in assay [5] it was 11 µM (active); in assay [7], 8.59 µM (active); in assay [8], 7.15 µM (active). Also, the figures for the AC50 in assay [9] and in assay [12] were 11.7 µM (active) and 3.44 µM (active), respectively.

Turning to `Cc1ccc2ccccc2c1C`, the result in assay [2], in [5], in assay [10], in [11], in assay [16] and in [13] was inactive. The compound was called inactive in assay [14].

For `CC(=[OH+])/C=C(/C)[O-].CC(=[OH+])/C=C(/C)[O-].CC(=[OH+])/C=C(/C)[O-].[Al]`, the call in assay [1], in [2], in [3], in assay [4], in assay [5] and in assay [6] was inactive. Besides, the compound was called inactive in assay [10] and in [14].

The record behind these values is PubChem BioAssay (EPA / NIEHS).
